Hits are enriched below; roughly 11% of the tested compounds scored in any of these assays.
ALDH1A1 inh – inhibitors of human aldehyde dehydrogenase 1A1. hit rate 7.3% among 220,000. Potency, µM (series often up to 75.3 µM), without a hit: at the top dose activity, negative = inhibition, hits mostly inhibitors. P00352. Purified ALDH1A1, NADH fluorescence, propionaldehyde substrate; active means well fitted inhibition curve with a large enough effect, not every such curve was filed as active; inconclusive means small, poorly fitted or top-dose-only effect, or another doubt; inactive means no such curve, though single readings can be large or run the other way;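 further: potency means the concentration at half of the fitted maximal effect; plate controls were no enzyme wells and a reference inhibitor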
Target sequence (P00352 whole entry, looked up): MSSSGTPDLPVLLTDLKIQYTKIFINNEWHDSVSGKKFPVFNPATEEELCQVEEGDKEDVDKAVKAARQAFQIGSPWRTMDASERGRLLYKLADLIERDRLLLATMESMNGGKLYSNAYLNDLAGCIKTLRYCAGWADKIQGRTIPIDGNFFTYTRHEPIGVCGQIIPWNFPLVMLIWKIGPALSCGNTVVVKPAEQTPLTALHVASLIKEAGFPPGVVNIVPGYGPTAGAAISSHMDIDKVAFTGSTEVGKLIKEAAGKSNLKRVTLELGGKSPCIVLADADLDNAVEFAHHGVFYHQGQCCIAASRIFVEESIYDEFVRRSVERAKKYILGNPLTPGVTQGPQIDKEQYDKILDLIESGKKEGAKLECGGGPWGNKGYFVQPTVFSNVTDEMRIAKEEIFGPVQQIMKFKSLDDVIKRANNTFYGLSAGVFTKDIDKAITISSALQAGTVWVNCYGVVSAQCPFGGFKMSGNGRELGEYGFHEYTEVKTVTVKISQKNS
PNC inhibitor – inhibitors of perinucleolar compartment assembly | activity change (PNC), negative = inhibition, % at 10 µM | AID 2417 | PC3M PTB-GFP, PNC prevalence imaging, 16 h; hits give low values | hit rate 3.1% among 140,000;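 active means readout at or below -70, meaning at least 70% loss of cells showing the perinucleolar compartment, a nuclear body marking cancer cells; inconclusive means readout between -30 and a set limit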;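 further: plate controls were DMSO wells for no effect and camptothecin positive control wells for full effect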
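Compounds are pinned in duplicate onto adhered PC3M cells stably expressing GFP-tagged PTB and incubated 16 h at 37 C. Cells are then fixed, nuclei stained with Hoechst, and PNC-positive cells counted.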
CBFb RUNX1 block – CBF-beta/RUNX1 interaction disruption | Q01196+Q13951 | AlphaScreen CBFb-His/RUNX1-biotin binding, biochemical | Potency, µM (series often up to 59.8 µM), for the others: at the top dose activity, negative = inhibition, hits mostly inhibitors | 230,000 tested, under 10 active | AID 1477; further: % of control where 0% means no effect
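CBFb-His/RUNX1-biotin, 30 nM each, preincubated 20 min RT; compound 15 min RT; Ni + streptavidin beads 50 ng each, 90 min RT; AlphaScreen read.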
HTT cytoprotect – Huntington cell model cytoprotection by ATP luminescence; PC12 HTT-Q103 induced, cytoprotection, ATP luminescence, 40 h; Potency, µM (highest dose often 56.4 µM), for the others: cytoprotection (ATP increase), actives largely listed as activators; hit rate 0.14% among 230,000; further: potency means the concentration at half of the fitted maximal effect; % of control where 0% means no effect; nearly all actives have a fitted effect of over 45% in size
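PC12 cells with ecdysone-inducible HTT exon 1 Q103-GFP, induced with 100 nM tebufenozide and co-treated with library compounds in a dose series (1536-well, 1500 cells/well). Cytoprotection read as ATP content by ATPlite luminescence.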
HPGD block – HPGD (human) dehydrogenase inhibition | P15428 | purified HPGD, NADH fluorescence kinetic, PGE2 substrate | Potency, µM, for the others: top-dose activity change, negative = inhibition, hits mostly inhibitors | hit rate 4.3% among 150,000; active means well fitted inhibition curve with a large enough effect, not every such curve was filed as active; inconclusive means small, poorly fitted or top-dose-only effect, or another doubt; inactive means no such curve, though single readings can be large or run the other way; further: potency means the concentration at half of the fitted maximal effect; on the % scale 0 is the no-effect control and ±100 the full control effect
Target sequence (P15428 whole entry, looked up): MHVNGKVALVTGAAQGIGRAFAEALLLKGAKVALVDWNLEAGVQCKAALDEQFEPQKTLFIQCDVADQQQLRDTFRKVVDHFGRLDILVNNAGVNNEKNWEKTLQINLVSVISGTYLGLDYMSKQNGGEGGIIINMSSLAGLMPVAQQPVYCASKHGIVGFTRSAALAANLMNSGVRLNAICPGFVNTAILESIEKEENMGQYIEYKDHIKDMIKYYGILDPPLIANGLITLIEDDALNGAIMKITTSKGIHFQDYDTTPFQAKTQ
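20 nM HPGD preincubated 15 min at room temperature with compound in 50 mM Tris-HCl pH 8, 0.01% Tween 20. Started with 1 mM NAD+ and 30 uM prostaglandin E2; NADH fluorescence (360/450 nm) read 5 times over 30-s intervals, last minus first.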
HttQ103 aggreg – mutant huntingtin aggregation inhibition | PC12 HttQ103-GFP aggregates, Acumen cytometry, 40 h | Potency, µM (series often up to 46.1 µM), without a hit: at the highest dose activity change, negative = inhibition, most hits filed as inhibitors | hit rate 1.1% among 220,000 | AID 1688; further: potency means the concentration at half of the fitted maximal effect; on the % scale 0 is the no-effect control and ±100 the full control effect; nearly all actives have a fitted effect of over 60% in size
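PC12/HTTQ103-GFP, ecdysone-inducible; teb 100 nM; cpd qHTS titration; GFP aggregates read on laser cytometer, Ex 488/Em 500-530 nm.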
* marks the source's active call; other numbers are inactive results; ? = inconclusive; / = no result given; [ ] = dose if it differs, or a comment. Unless noted, the call rests on the fitted dose curve; in most records, active means well fitted curve in the direction sought with a large enough effect; inconclusive means small, poorly fitted or top-dose-only effect, or another doubt; inactive means no such curve, though single readings can be large; an effect the other way counts as inactive or inconclusive.

SMILES	ALDH1A1 inh	PNC inhibitor	CBFb RUNX1 block	HTT cytoprotect	HPGD block	HttQ103 aggreg
Cc1cc(C(=O)COC(=O)c2ccc[nH]c2=O)c(C)n1-c1ccc(Br)cc1	-3.3%	?	?	-23.8%[10 µM]	-12.3%	-6.8%
O=C(CSc1ncn(-c2ccccc2)n1)Nc1ccc(Br)cn1	?	-11.0	11.4%	7.6%	28.2µM*	-4.7%
Cc1cc2c(c(=O)o1)C1(C(=O)N(CC(=O)O)c3ccccc31)C(C#N)=C(N)O2 (centres undefined)	1.3%	-6.8	-3.8%	-5.8%	-18.2%	13.7%
CC[C@H](CC[C@@H](C)C1CC[C@H]2[C@@H]3CC=C4C[C@@H](O)CC[C@]4(C)[C@H]3CC[C@]12C)C(C)C (some centres undefined)	1.0%	/	-1.0%[21.7 µM]	6.9%[1.9 µM]	-6.0%	/
CCN=C(NC#N)SCc1c(F)cccc1Cl	?	-109.0*	3.1%	/	-3.3%	2.9%
CC(C)OC(=O)C(C(=O)OC(C)C)=C1SC=CS1	/	/	/	-1.7%	/	-19.3%
Cc1cc(C(=O)N/N=C(\CCC(=O)O)c2cccs2)c2ccccc2n1	25.1µM*	/	8.3%	/	/	-5.0%
O=c1cc(CCl)nc2sc3ccccc3n12	3.6%	/	-20.1%	-31.1%	/	?
N#Cc1ccc(N2C(=O)[C@@H]3C(C(=O)c4cnccn4)=NN[C@@H]3C2=O)cc1	14.1µM*	/	-10.7%	-3.9%[10 µM]	/	8.5%[9.22 µM]
Cc1ccc(C)n1-n1cnc2sc(-c3ccccc3)cc2c1=O	?	4.5	-4.5%	-13.1%[10 µM]	28.2µM*	?
Cc1ccc(-c2cc(C(=O)N/N=C/c3c(C)nn(-c4ccccc4)c3C)[nH]n2)cc1	1.8%	-91.9*	13.9%	-64.6%[10 µM]	?	4.0%
Cc1cccc(N=C2NC(=O)/C(=C/c3cccn3C)S2)c1C	/	/	?	-12.1%[10 µM]	/	11.0%[9.22 µM]
CCCCS(=N)(=O)CC[C@H](N)C(=O)O (some centres undefined)	-5.6%	/	-4.7%	/	6.0%	/
CC(=O)Nc1ccc(S(=O)(=O)N2CCCc3ccccc32)cc1	-7.4%	-2.5	10.8%	-42.0%	-12.7%	-31.2%
O=C(Nc1ccc(N2CCOCC2)cc1)c1ccc2nc(-c3ccco3)c(-c3ccco3)nc2c1	3.2%	-20.5	10.6%	-8.3%[10 µM]	-9.0%	-24.3%
CCc1cc(C(C)=O)c(O)cc1OCCCCCC(C)(C)c1nn[nH]n1	?	/	27.0%	-82.3%	20µM*	/
O=C(COc1ccccc1)NNC(=S)NC(=O)c1ccccc1	22.4µM*	/	5.9%	-41.9%	/	-14.2%
CCOC(=O)c1c(C)oc2c1c(C=NCc1ccccn1)c(O)c1ccccc12	?	-19.0	-27.5%	-1.8%[10 µM]	-20.0%	?
O=C1CSc2ccccc2N1Cc1ccccc1F	22.4µM*	?	7.3%	-8.3%[0.074 µM]	-31.0%	2.8%
O=C(O)CSc1nc(-c2ccc(Cl)cc2)nc2c1oc1ccccc12	?	-86.9*	10.3%	/	15.8µM*	-0.4%
COC(=O)c1cc(OC)nc2ccc(Br)cc12	0.2%	/	24.9%	-12.9%[10 µM]	/	-4.5%[9.22 µM]
COc1ccc(C(=S)N2CCNCC2)cc1	-1.4%	?	2.8%	-4.7%	-5.5%	-3.8%
O=[N+]([O-])c1c(C(Cl)Cl)nn(-c2ccc(Cl)cc2)c1N1CCCCC1	1.8%	-113.0*	?	15.3%[10 µM]	-3.3%	-10.2%
Cc1ccc(Cl)cc1NC(=O)COC(=O)c1ccc(COc2ccc3c(C)cc(=O)oc3c2)cc1	?	-112.9*	9.2%	/	?	-8.0%
CCCC(=O)Nc1ccc(NC(=O)CCc2ccccc2)cn1	-3.7%	-113.7*	6.0%	-5.4%[10 µM]	-10.2%	-10.1%
SMILES	ALDH1A1 inh	PNC inhibitor	CBFb RUNX1 block	HTT cytoprotect	HPGD block	HttQ103 aggreg
COc1ccc(C2=NCC(CSc3nnc(-c4ccc5c(c4)OCO5)o3)S2)cc1 (centres undefined)	-16.2%	31.6	4.6%	-13.4%[10 µM]	22.4µM*	?
CNC1C(O)C(O)C(CO)O[C@H]1OC1C(O[C@@H]2C(O)C(O)[C@@H](N=C(N)N)C(O)C2N=C(N)N)OC(C)[C@]1(O)C=O (some centres undefined)	4.6%	/	10.2%	-33.6%	-6.9%	/
CCC(C)c1ccc(Nc2ncccc2C#N)cc1 (centres undefined)	?	51.4	16.0%	-9.7%	17.8µM*	17.6%
O=C(NNS(=O)(=O)c1ccc2ccccc2c1)C1CCN(Cc2ccccc2)CC1	-0.5%	11.6	0.6%	-3.1%	1.5%	-8.2%
Cc1ccc(/C=C/C(=O)OCC(=O)NC(C)C)o1	3.2%	/	9.1%	1.1%	/	-10.0%
COc1ccc2c(c1)C(=O)[C@H](OC(=O)NS(=O)(=O)c1ccc(F)cc1)[C@@H](c1ccc(OC)c(Br)c1)O2	9.1%	/	12.3%	-69.5%	-12.5%	/
Cc1ccc(/C=N/n2c(-c3cccs3)n[nH]c2=S)cc1	?	60.2	-10.7%	-31.1%	4.47µM*	-24.5%
COc1cccc(-c2nc(N3CCN(C)CC3)c3ccccc3n2)c1	9.5%	/	/	-36.7%	/	/
Cc1ccccc1CSCCNS(C)(=O)=O	-6.9%	9.1	4.7%	0.4%[10 µM]	1.8%	23.4%
Cc1ccc2cc(CN(CCN(C)C)C(=S)Nc3ccccc3)c(=O)[nH]c2c1C	2.0%	/	-3.3%	7.6%[10 µM]	/	9.2%[9.22 µM]
CC(=O)Nc1ccc(S(=O)(=O)Oc2cccc(/C=N/N=C3/NC(=O)C(CC(=O)O)S3)c2)cc1 (centres undefined)	7.51µM*	/	-2.2%	-60.4%	/	25.1%
CC1=C(C(=O)Nc2ccccc2F)C(c2ccsc2)C2=C(CC(C)(C)CC2=O)N1 (centres undefined)	?	-12.5	24.6%	7.3%[10 µM]	?	-10.2%
CN(C)S(=O)(=O)c1ccc(NC(=O)c2cc(-c3cccs3)nc3ccccc23)cc1	?	0.2	-3.1%	4.0%[10 µM]	?	17.2%
Cc1ccc(C(=O)O)cc1NC(=S)NC(=O)c1ccc(-c2ccccc2)cc1	14.1µM*	/	-10.0%	-12.2%[10 µM]	/	-4.7%[9.22 µM]
Cc1nonc1CN(C)C(=O)CC1C(=O)NCCN1Cc1c(F)cccc1Cl (centres undefined)	-5.7%	/	3.4%	17.0%[10 µM]	/	5.2%[9.22 µM]
Cc1ccc(CSCCNC(=O)/C=C/c2ccccc2Cl)cc1	4.47µM*	-23.2	-1.0%	-24.6%	8.91µM*	-6.9%
O=C(NCc1ccccc1)C1CCN(S(=O)(=O)c2cc([N+](=O)[O-])ccc2Cl)CC1	25.1µM*	-12.5	-7.6%	-4.0%[10 µM]	-9.7%	20.6%
O=C(CN1CCN(Cc2ccccc2)CC1)c1ccc(Br)cc1	2.51µM*	23.6	2.1%	-30.1%	-11.6%	1.9%
COc1ccc(C(=O)CCNc2cccc(Cl)c2)cc1	3.16µM*	-15.6	2.1%	15.9%[10 µM]	-0.2%	-27.4%
CCc1ccc(NC(=O)C(C)Nc2ccc(S(=O)(=O)NC(C)=O)cc2)cc1 (centres undefined)	13.5%	0.1	10.1%	-27.0%[10 µM]	-8.8%	12.5%
COc1cccc(-c2cc(=O)c3ccccc3o2)c1N	?	/	?	-161.1%	12.6µM*	/
COc1cc2c3c(c1)C(C)CC(C)(C)N3C(=O)C2=O (centres undefined)	0.141µM*	/	3.0%	/	/	-2.4%
COC(=O)c1c(NC(=O)COC(=O)Cn2cnc3ccccc32)sc(C)c1C	25.1µM*	2.4	13.1%	14.6%	-19.1%	26.1%

Assay outcomes deposited in PubChem BioAssay by National Center for Advancing Translational Sciences (NCATS).
